Active and inactive are the calls of the source.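 Rule for the calls: active = EC50 at or below 10 µM; inactive = EC50 above 10 µM.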
Assay: compound autofluorescence in calcium buffer – biochemical, fluorescence, no RTF in test wells, artefact control for cardiac thin filament activator project, dose response (AID 504697);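 note: emission near 535 nm under roughly 485 nm excitation as for IANBD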
Conditions: compound-only fluorescence in RTF assay buffer with Ca2+ (no RTF in test wells), artifact counterscreen

Structure (SMILES)	EC50
O=[N+]([O-])c1ccc(NN=Cc2cccc3ccccc23)nc1	62.7 µM (inactive)
COc1cccc(CC(NC(C)=O)C(=O)NC2CCN(c3nc(C)cc(C)c3C#N)CC2)c1OC (stereo unspecified)	> 71.5 µM (inactive)
CNc1ccccc1C(C)(C)c1cc(C)[nH]n1	> 71.5 µM (inactive)
O=C(Nc1ccc2c(c1)OCCO2)c1cccc(Cl)c1Cl	> 71.4 µM (inactive)
C/C(O)=c1/ccc2cccc3nc(C)nc1c23	> 23.8 µM (inactive)
Cc1ccc(S(=O)(=O)NCCCCCC(=O)Nc2ccccc2C)cc1	> 71.5 µM (inactive)
O=C1c2cccc3c(N4CCCCC4)ccc(c23)C(=O)N1c1cccc(O)c1	5.54 µM (active)
CC(=O)Nc1ccc2cc3ccc(NC(C)=O)cc3nc2c1	> 71.5 µM (inactive)
O=C(NCc1nnc(SCC(=O)N2CCCCCC2)o1)c1ccco1	> 71.5 µM (inactive)
CN(C)CCN(C)Cc1c2ccccc2c(CN(C)CCN(C)C)c2ccccc12	> 71.5 µM (inactive)
Cn1nc(-c2ccccc2)c(C(=O)Nc2ccc(C(F)(F)F)cc2)c1Cl	> 71.5 µM (inactive)
Cc1ccnc2nc(C(=O)OCC(=O)NCCc3ccccc3)nn12	> 71.5 µM (inactive)
COc1ccccc1/C=C/C=C1\Oc2c(ccc(O)c2CN2CCN(CCO)CC2)C1=O	3.63 µM (active)
CC(C(=O)c1ccc(Br)cc1)[n+]1cccc2ccccc21 (stereo unspecified)	> 71.5 µM (inactive)
COc1cc(CCCN2C(=S)NC[C@@H]2CC2CCCCC2)cc(OC)c1OC	> 71.5 µM (inactive)
NC(=O)C1CCN(C(=O)c2ccc(-c3ccccc3)cc2)CC1	> 71.6 µM (inactive)
N#Cc1ccc(S(=O)(=O)NC2CCCCNC2=O)cc1 (stereo unspecified)	> 71.4 µM (inactive)
Cn1cc(/C=C2\SC(=S)N(NC(=O)c3ccccc3)C2=O)c2ccccc21	9.01 µM (active)

Structure (SMILES)	EC50
Cc1ccc(N2C3=C(C(=O)CC(C)(C)C3)C(c3cn(C)nc3C)C3=C2CC(C)(C)CC3=O)cc1	17.1 µM (inactive)
Cc1ccc[n+](-c2nc([O-])sc2C=O)c1	5.53 µM (active)
O=C(OCCN1C(=O)c2cccc3c(N4CCOCC4)ccc(c23)C1=O)c1ccc(Cl)cc1Cl	2.52 µM (active)
COc1ccc(C(=O)Nn2cnc3scc(-c4cccs4)c3c2=O)c(O)c1	> 71.5 µM (inactive)
Cc1c(O)c2c3c(cccc3c1O)C(=O)N(c1ccccc1)C2=O	13.9 µM (inactive)
COc1ccccc1N1CCN(c2ccc([N+](=O)[O-])cc2Cl)CC1	> 71.5 µM (inactive)
C=CCn1c(C)c(/C=C/c2cc[n+](C)cc2)c2ccccc21	4.64 µM (active)
COc1cc(C(=O)Oc2ccccc2/C=N/NC(=O)c2ccc(Cl)cc2)cc(OC)c1OC	> 71.5 µM (inactive)
COc1ccc(S(=O)(=O)N2CN(Cc3ccco3)c3nc4ccccc4nc32)cc1	> 71.5 µM (inactive)
O=C1c2ccccc2C(Nc2cccnc2)N1Cc1ccccc1Cl (stereo unspecified)	> 71.5 µM (inactive)
CC(=O)Nc1ccc(N=Cc2nc(-c3ccc(C)cc3)oc2O)cc1	20 µM (inactive)
CC(COC(=O)c1ccccc1)(COC(=O)c1ccccc1)/[N+]([O-])=C/c1ccccc1	> 71.5 µM (inactive)
COc1ccc2ccccc2c1C(O)c1nccn1C (stereo unspecified)	10.7 µM (inactive)
COc1ccccc1NC(=O)COC(=O)c1cnc(C)cn1	> 71.5 µM (inactive)
CC(Oc1ccc(F)cc1)C(=O)Nc1sc2c(c1C(=O)NCc1cccnc1)CCCC2 (stereo unspecified)	> 71.5 µM (inactive)
CN(CC(=O)NCc1ccco1)S(=O)(=O)c1cccc2cccnc12	> 71.5 µM (inactive)
Cc1ccc(C)c(N2CCN(C(=O)CN3C(=S)NC(C)(C)CC3C)CC2)c1 (stereo unspecified)	> 71.5 µM (inactive)
N=C1c2ccccc2CN1c1ccc(S(=O)(=O)N2CCCCC2)cc1	> 71.5 µM (inactive)

— PubChem BioAssay AID504697 (The Scripps Research Institute Molecular Screening Center, 2011)
